Active and inactive are the calls of the source. Rule for the calls: active = hit-call score of the fitted dose curve at least 0.9, where 1 is the maximum; inactive = score below 0.9.
Assay: APR_HepG2_p53Act_24hr: Apredica 24-hour HepG2 Assay for p53 Activation (AID 2282913)
Settings: high-content imaging, actives raise or lower the signal
Method: APR_HepG2_24hr is a cell-based, multiplexed-readout assay that uses HepG2, a human liver cell line, with measurements taken at 24 hours after chemical dosing in a 384-well plate.APR_HepG2_p53Act_24hr is one of 10 assay component(s) measured or calculated from the APR_HepG2_24hr assay. It is designed to make measurements of dna content, a form of viability reporter, as detected with fluorescence intensity signals by HCS Fluorescent Imaging technology.Data from the assay component APR_HepG2_p53Act_24hr was analyzed into 1 assay endpoint. This assay endpoint, APR_HepG2_p53Act_24hr, was analyzed with bidirectional fitting relative to DMSO as the negative control and baseline of activity. Using a type of viability reporter, measures of protein for gain or loss-of-signal activity can be used to understand the signaling at the pathway-level as they relate to the gene TP53. Furthermore, this assay endpoint can be referred to as a primary readout, because this assay has produced multiple assay endpoints where this one serves a signaling function. To generalize the intended target to other relatable targets, this assay endpoint is annotated to the dna binding intended target family, where the subfamily is tumor suppressor.
Cells were treated with dimethyl sulfoxide (DMSO) as a solvent control at a final concentration of 0.5% v/v or with compounds in DMSO with a resulting final DMSO concentration of 0.5% v/v. Compound treatment was done at concentrations of 0.39, 0.78, 1.56, 3.12, 6.24, 12.5, 25, 50, 100, and 200 uM in duplicate on each plate. Cells were treated with compounds for 1, 24, or 72 hr. Carbonyl […] m-chloro-phenylhydrazone (CCCP) and taxol were used as positive controls for mitochondrial function and cytoskeletal stability, respectively; DMSO served as the negative control for this experiment. Cells were fixed by the direct addition of 50 uL formaldehyde in Hank's Balanced Salt Solution (HBSS) to a final concentration of 3.7%. After incubation in the fixation medium for 30 min at room temperature (293-298 K), cells were rinsed twice with HBSS and treated with cell permeabilization buffer (16 uL of 0.5% Triton X-100) for 10 min at room temperature (293-298 K) before labeling. For mitochondrial membrane potential and mitochondrial measurements, pre-fixed cells were incubated with 50 uL of MitoTracker Red CMXRos (Invitrogen) at a concentration of 250 nM for 30 min before fixation. In the remaining cases, post-fixed cells were labeled by incubation with a multiplexed mixture of primary antibodies in HBSS for 60 min at room temperature (293-298 K) to detect immunoreactivity of c-Jun (1:500), phospho-histone H3 (1:100), phospho-histone H2A.x (1:200), p53 (1:400), alpha-tubulin (1:200) and Hoechst 33342 (2 ug/mL). Cells were labeled for multiplexed imaging on two separate plates: a) Hoechst 33342, MitoTracker Red, phospho-histone H3, and alpha-tubulin, and b) Hoechst 33342, phospho-histone H2A.x, and c-Jun. A final rinse with HBSS (50 uL) was performed before analysis. The primary and secondary antibodies for the proteins were phospho-histone H3 (rabbit anti-phospho-histone H3 and FITC-donkey anti-rabbit IgG), phospho-histone H2A.x (mouse anti-phospho-histone H2A.x and FITC-donkey anti-mouse IgG), c-Jun (rabbit anti-phospho-c-Jun and Cy3-donkey anti-rabbit IgG), p53 (sheep anti-p53 and Cy5-donkey anti-sheep IgG), alpha-tubulin (mouse anti-alpha-tubulin and Cy5-donkey anti-mouse IgG). These antibodies are available as the CellCiphr HepG2 assay kit (Millipore).Digital images of each well were captured using a Cellomics ArrayScan VTI (Thermo Scientific Cellomics) (0.8 NA objective, 0.63x optical coupler, and XF-93 filter set) at 20x magnification. The images were acquired using the autofocus feature of the ArrayScan instrument, which entails the following steps. First, the camera focuses on channel 1 (Hoechst 33342), where nuclei are identified. Second, a Z offset of 1 um is used for capturing mitochondria (MitoTracker Red). […]

SMILES	outcome	AC50
CCn1nc(C)c2c1C(=O)NCC(c1ccc(O)cc1)=N2	inactive	–
CCCCC(CC)C(=O)OCCOCCOCCOC(=O)C(CC)CCCC (centres undefined)	inactive	–
CCCCCCCCN(C)C	inactive	–
CCCCN1C(=O)[C@@H]([C@H](O)C2CCCCC2)NC(=O)C12CCN(Cc1ccc(Oc3ccc(C(=O)O)cc3)cc1)CC2	inactive	–
CC1(C)C(=O)N(Cl)C(=O)N1Cl	inactive	–
NNC(=O)c1ccncc1	inactive	–
CCc1cccc(CC)c1N	inactive	–
CCN(CC)C(=S)SSC(=S)N(CC)CC	–	4.83 µM (active)
CCCc1ccccc1	inactive	–
O=C1CN(N=Cc2ccc([N+](=O)[O-])o2)C(=O)N1	–	58.6 µM (active)
CCOC(N)=O	inactive	–
Cn1cc[nH]c1=S	inactive	–
OC(Cn1cncn1)(Cn1cncn1)c1ccc(F)cc1F	inactive	–
NC(=O)NN=Cc1ccc([N+](=O)[O-])o1	inactive	–
OCCOCCOCCO	inactive	–
CCCCCCCC1CCC(=O)O1 (centres undefined)	inactive	–
CCc1ccc(O)c(C(C)(C)C)c1	inactive	–

SMILES	outcome	AC50
Cn1c(=O)c2[nH]cnc2n(C)c1=O	inactive	–
C=CN1CCCC1=O	inactive	–
CC(C)c1nnc2ccc(-c3ocnc3-c3cc(F)ccc3F)cn12	inactive	–
c1ccc2ncccc2c1	inactive	–
CCCCCCCCCCCCCCO	–	95.8 µM (active)
C[C@]12C=CC(=O)C=C1CC[C@H]1[C@@H]3C[C@@H](O)[C@](O)(C(=O)CO)[C@@]3(C)C[C@H](O)[C@@]12F	inactive	–
O=C(O)c1ccc2c(c1)nc(C(=O)NC1CCN(C3CC3)CC1)n2Cc1cc(-c2ccc(Cl)s2)on1	inactive	–
OC(CCl)CCl	inactive	–
O=C(O)c1cccc(C[C@@H]2COc3ccc(OCc4nc5cc(F)ccc5s4)cc3[C@@H]2O)c1	–	97.2 µM (active)
O=S1(=O)CCCO1	inactive	–
CCCCOC(=O)c1ccccc1	inactive	–
CCCCCCCCCCCCCCCCOS(=O)(=O)O	inactive	–
CC(=O)c1ccccc1	inactive	–
c1ccc(C(O[C@@H]2CCCN(CCc3ccc4c(c3)OCO4)C2)c2ccccc2)cc1	–	103 µM (active)
c1ccc2cc3ccccc3cc2c1	inactive	–
CCCCCCCC/C=C\CCCCCCCC(=O)OC[C@@H](O)[C@H]1OC[C@H](O)[C@H]1O	inactive	–
CCCCCCCCCC	inactive	–

Reference: PubChem BioAssay (EPA / NIEHS)
